Compound in this experiment: CN[C@@H]1C[C@H]2O[C@@](C)([C@@H]1OC)n1c3ccccc3c3c4c(c5c6ccccc6n2c5c31)C(=O)NC4 [staurosporine]
The experiment is described as follows: log2 fold change of tryptic peptide abundance, ligand vs vehicle (limited proteolysis) (log2 ratio); higher = more trypsin-susceptible (destabilized). The settings on record: ligand concentration: 20 uM; sample: K562 cleared lysate; digestion: 4 min, 22 C (HT-PELSA RT4min, Orbitrap Astral).
Sequence of UniProt O00506 (O00506 whole entry, looked up): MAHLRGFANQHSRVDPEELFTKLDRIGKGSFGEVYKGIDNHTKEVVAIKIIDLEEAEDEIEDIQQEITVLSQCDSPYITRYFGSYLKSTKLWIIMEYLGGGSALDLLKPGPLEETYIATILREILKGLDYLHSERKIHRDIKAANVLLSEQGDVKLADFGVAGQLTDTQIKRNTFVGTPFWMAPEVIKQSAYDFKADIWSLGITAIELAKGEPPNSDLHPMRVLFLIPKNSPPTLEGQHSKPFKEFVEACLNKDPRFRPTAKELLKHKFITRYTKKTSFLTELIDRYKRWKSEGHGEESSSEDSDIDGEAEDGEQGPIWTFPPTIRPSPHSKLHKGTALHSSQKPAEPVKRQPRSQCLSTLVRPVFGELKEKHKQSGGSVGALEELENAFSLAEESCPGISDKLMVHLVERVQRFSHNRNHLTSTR
Sequence of UniProt Q9NRH2 (Q9NRH2 whole entry): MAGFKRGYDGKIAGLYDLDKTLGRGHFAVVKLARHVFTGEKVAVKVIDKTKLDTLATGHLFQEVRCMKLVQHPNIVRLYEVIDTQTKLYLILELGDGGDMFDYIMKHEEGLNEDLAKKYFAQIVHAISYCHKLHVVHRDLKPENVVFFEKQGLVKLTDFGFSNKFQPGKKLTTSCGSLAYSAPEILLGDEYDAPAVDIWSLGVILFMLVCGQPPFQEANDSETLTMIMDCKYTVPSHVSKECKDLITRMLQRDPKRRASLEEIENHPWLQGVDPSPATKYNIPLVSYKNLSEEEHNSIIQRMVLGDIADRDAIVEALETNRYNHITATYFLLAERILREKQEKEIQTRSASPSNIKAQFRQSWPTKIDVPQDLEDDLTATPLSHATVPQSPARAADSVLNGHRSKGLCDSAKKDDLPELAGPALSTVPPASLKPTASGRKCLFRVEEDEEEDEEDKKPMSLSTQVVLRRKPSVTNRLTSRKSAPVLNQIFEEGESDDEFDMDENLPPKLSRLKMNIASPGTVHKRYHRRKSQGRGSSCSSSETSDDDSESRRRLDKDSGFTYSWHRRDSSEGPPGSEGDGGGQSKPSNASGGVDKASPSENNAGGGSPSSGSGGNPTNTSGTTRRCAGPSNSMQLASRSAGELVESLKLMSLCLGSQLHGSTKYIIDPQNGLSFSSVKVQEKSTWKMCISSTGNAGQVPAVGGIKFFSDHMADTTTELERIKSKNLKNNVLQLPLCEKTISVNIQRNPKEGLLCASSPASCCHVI
Sequence of UniProt Q14376 (Q14376 whole entry): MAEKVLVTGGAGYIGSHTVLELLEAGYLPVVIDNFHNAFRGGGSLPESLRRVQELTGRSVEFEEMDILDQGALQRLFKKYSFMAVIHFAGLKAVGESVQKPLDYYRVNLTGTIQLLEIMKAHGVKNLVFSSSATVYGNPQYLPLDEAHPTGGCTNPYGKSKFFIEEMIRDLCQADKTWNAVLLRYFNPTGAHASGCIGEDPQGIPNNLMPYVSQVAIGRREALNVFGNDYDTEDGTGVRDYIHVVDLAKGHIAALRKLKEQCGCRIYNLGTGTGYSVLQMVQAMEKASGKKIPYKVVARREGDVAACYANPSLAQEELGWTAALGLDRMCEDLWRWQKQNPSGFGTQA
Sequence of UniProt Q9NYZ3 (Q9NYZ3 whole entry): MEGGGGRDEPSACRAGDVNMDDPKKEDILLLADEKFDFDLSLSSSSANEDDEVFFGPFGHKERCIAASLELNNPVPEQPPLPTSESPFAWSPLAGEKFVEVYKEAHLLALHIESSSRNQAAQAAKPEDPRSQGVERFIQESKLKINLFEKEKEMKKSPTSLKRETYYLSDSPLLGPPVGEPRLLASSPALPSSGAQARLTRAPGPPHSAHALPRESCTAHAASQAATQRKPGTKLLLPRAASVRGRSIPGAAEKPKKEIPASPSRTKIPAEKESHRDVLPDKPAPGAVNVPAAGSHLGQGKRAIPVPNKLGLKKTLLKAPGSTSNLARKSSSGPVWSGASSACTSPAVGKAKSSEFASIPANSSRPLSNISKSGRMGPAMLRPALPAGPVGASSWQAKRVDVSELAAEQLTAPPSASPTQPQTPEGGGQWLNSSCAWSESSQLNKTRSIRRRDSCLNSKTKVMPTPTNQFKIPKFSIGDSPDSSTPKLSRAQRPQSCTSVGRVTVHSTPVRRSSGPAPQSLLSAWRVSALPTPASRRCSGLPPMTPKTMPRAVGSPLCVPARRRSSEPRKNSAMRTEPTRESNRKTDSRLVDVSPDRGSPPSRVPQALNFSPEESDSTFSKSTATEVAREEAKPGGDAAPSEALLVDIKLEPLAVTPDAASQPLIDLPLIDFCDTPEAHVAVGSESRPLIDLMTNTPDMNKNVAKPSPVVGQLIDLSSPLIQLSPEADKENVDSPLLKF
Sequence of UniProt O95067 (O95067 whole entry): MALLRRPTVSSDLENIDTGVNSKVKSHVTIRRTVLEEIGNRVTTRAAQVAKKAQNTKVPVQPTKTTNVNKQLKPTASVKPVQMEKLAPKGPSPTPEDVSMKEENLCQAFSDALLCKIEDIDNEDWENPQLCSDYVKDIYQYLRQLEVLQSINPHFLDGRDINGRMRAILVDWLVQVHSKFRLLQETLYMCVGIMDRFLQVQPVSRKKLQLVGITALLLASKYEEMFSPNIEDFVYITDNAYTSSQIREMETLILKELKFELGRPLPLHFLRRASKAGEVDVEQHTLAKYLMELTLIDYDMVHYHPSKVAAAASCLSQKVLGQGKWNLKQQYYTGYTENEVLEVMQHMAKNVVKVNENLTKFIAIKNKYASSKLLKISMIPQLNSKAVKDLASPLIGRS
Sequence of UniProt P30291 (P30291 whole entry, looked up): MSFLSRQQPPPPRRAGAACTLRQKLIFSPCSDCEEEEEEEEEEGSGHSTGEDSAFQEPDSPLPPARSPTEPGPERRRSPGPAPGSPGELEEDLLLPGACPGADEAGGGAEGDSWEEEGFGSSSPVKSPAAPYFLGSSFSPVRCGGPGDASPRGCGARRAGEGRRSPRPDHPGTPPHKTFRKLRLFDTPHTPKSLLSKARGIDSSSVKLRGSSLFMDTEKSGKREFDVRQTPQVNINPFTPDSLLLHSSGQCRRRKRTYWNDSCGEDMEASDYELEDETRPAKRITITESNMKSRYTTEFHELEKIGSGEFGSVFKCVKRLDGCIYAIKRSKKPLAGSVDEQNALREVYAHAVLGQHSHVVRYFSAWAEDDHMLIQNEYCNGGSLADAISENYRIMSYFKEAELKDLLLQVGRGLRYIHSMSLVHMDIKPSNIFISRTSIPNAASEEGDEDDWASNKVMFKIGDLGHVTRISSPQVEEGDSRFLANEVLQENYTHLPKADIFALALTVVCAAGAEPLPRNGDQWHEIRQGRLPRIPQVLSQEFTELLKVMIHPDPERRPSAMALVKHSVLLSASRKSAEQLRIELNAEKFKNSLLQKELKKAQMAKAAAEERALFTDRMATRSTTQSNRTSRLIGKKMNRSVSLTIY
Sequence of UniProt Q9BZL6 (Q9BZL6 whole entry): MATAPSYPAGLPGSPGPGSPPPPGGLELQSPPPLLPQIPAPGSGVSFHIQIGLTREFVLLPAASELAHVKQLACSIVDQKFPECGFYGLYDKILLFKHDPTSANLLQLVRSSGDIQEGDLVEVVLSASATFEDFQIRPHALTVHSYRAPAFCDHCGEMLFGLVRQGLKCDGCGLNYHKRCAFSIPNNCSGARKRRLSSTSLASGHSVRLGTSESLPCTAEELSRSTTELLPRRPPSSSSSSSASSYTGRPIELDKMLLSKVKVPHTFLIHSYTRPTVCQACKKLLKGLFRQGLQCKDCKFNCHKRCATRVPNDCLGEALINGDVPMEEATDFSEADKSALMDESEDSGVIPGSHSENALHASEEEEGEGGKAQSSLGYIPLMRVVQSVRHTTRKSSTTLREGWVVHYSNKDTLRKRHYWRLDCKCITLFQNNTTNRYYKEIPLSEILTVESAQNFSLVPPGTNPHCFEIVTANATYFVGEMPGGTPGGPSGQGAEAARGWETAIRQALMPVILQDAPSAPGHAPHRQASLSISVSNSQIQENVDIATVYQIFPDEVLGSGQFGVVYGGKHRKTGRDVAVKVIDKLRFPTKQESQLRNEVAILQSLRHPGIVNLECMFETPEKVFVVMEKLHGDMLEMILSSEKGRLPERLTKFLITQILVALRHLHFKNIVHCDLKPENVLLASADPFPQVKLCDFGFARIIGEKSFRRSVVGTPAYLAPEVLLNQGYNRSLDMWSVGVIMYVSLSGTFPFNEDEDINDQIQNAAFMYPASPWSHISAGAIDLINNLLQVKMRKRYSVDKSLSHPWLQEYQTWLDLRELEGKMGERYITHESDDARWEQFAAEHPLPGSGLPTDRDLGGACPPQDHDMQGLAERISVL
As to “CHD4 (peptide sequence: SDSEGSDYTPGK, peptide start residue: 103) (UniProt Q14839)”, the log2 fold change was 1.11.

Take “SNRK (peptide sequence: IAGLYDLDKTLGR, peptide start residue: 12) (UniProt Q9NRH2)”: the log2 fold change was -2.34.

As to “EPHB3 (peptide sequence: VSDFGLSR, peptide start residue: 537) (UniProt P54753)”, the log2 fold change amounted to 0.918.

As for “UniProt O00506 (peptide sequence: LADFGVAGQLTDTQIKR, peptide start residue: 160)”, the log2 fold change is -1.08.

Turning to “GALE (peptide sequence: MCEDLWR, peptide start residue: 329) (UniProt Q14376)”, the log2 fold change turned out to be 0.379.

Regarding “WEE1 (peptide sequence: FLANEVLQENYTHLPK, peptide start residue: 482) (UniProt P30291)”, the log2 fold change was -1.01.

Consider “CCNB2 (peptide sequence: VAAAASCLSQK, peptide start residue: 308) (UniProt O95067)”, for which the log2 fold change was -1.57.

On to “UniProt Q16512 (peptide sequence: IADFGLCK, peptide start residue: 756)”, for which the log2 fold change was -2.52.

Take “RPS17 (peptide sequence: NKIAGYVTHLMK, peptide start residue: 48) (UniProt P08708)”: the log2 fold change came out at 0.59.

With “GTSE1 (peptide sequence: SIPGAAEKPK, peptide start residue: 228) (UniProt Q9NYZ3)”, the log2 fold change stood at 0.58.

Consider “PRKD2 (peptide sequence: LSSTSLASGHSVR, peptide start residue: 196) (UniProt Q9BZL6)”, for which the log2 fold change came to 1.18.

The values above are taken from the supplement of paper PMC12819154, “High-throughput peptide-centric local stability assay extends protein–ligand identification to membrane proteins, tissues and bacteria” (Nature Structural & Molecular Biology, 2025).
